In the library only some 0.55% were active in any assay of this set; here they are far more common.
GRP78 ERSR act – induces the endoplasmic reticulum stress response in human glioma cells; Potency, µM, without a hit: at the top dose activation, usual class: activators; 0.02% of 420,000 active; AID 602332; U87-MG GRP78 promoter luciferase reporter, 16 h; further: potency means the concentration at half of the fitted maximal effect; series mostly up to about 76 µM; % of control where 0% means no effect; nearly all actives have a fitted effect of over 35% in size
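Stably transfected U87-MG glioma cells carrying a GRP78-based luciferase sensor; 16 h compound incubation. Luminescence end-point read 10 min after Bright-Glo addition at room temperature.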
TCR activator – activates T cell receptor signaling. primary human leukocytes, anti-CD3, IL-2 HTRF, 48 h. Potency, µM (series often up to 9.22 µM), for inactives: at the highest dose activation of IL-2 secretion, actives largely listed as activators. 330,000 tested, under 10 active. AID 504894; further: % of control where 0% means no effect
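48 hr co-incubation of compounds, a-CD3 beads and primary human leukocytes; IL-2 quantified homogeneously by HTRF with anti-IL-2 K and d2 conjugates.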
TSHR antag – antagonists of human thyroid stimulating hormone receptor; P16473; TSHR-expressing cells, TSH-stimulated cAMP HTRF, 2 h; active compounds read low; activity change, negative = inhibition, % at 11.5 µM; 0.2% of 330,000 active; AID 504810;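 active means activity change below a set negative limit, meaning inhibition stronger than a set level, cut at about -70% in these data; inconclusive means activity change between two set negative limits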; further: on the % scale 0 is the no-effect control and ±100 the full control effect
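Inhibition of cAMP made by TSHR-expressing cells under TSH stimulation (4nM final, EC80; 2 h, 37 deg C) is quantified with a one-step lysis HTRF kit, anti-cAMP cryptate versus cAMP-d2.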
RGS4 inh – human RGS4 inhibition. P49798. Transcreener GDP fluorescence polarization, RGS4-accelerated GTP hydrolysis. Potency, µM (series often up to 114 µM), for the others: top-dose activity change, negative = inhibition, most hits filed as inhibitors. 0.039% of 390,000 active. AID 504845; further: potency means the concentration at half of the fitted maximal effect; on the % scale 0 is the no-effect control and ±100 the full control effect; nearly all actives have a fitted effect of over 75% in size
Target sequence (P49798 whole entry, looked up): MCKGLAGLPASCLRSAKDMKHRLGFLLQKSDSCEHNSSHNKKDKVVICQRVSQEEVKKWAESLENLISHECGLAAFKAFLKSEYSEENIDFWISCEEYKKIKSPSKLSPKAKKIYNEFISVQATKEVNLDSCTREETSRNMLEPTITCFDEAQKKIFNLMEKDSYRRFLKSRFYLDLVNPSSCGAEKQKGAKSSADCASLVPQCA
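MLSMR compounds (23 nl, pin-transferred) preincubated 10 min at room temperature with a 500nM (2x) first reagent, then RGS4 at 900nM (2x) plus Transcreener GDP mix added; fluorescence polarization (620/688 nm) read before and after 90 min at 30 °C.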
LDHA block – LDHA (human) enzyme inhibition; P00338; 0.15% of 480,000 active; purified LDHA, NADH/diaphorase-resazurin fluorescence; active compounds read low; activity change, % (values are at about 110 or 230 µM); in the data active means activity change below about -30%; inconclusive means mostly about -25% to -30%;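 further: plate controls were DMSO wells for no effect and wells without enzyme for full effect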
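Enzyme activity of human lactate dehydrogenase 5 (2 nM; 0.06 mM NADH, 0.2 mM pyruvate, 5 min, RT) is measured via a resazurin/diaphorase fluorescence readout of residual NADH.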
pAkt inh – Akt phosphorylation inhibition; 0.32% of 360,000 active; Neuro2A IGF-stimulated pAkt S473 HTRF, 20 min; active compounds read low; activity change, % for hits at 50 µM; AID 651550; in the data active means activity change below about -80%; inconclusive means mostly about -51% to -80%; further: on the % scale 0 is the no-effect control and ±100 the full control effect
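Neuro2A cells in DMEM with 0.5% FBS, overnight at 37 deg C, given compound at single 50 µM final, then IGF (6 nM final) for 20 min at 37 deg C. Lysed; phospho-Akt Ser473 by HTRF after 24 h, 665/615 ratio.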
Starred values were filed as active, the others as inactive; i = inactive; ? = inconclusive; . = not tested or not shown; ! = a repeat was not active; [ ] = another dose, or the depositor's remark. Unless noted, the call rests on the fitted dose curve; in most records, active means well fitted curve in the direction sought with a large enough effect; inconclusive means small, poorly fitted or top-dose-only effect, or another doubt; inactive means no such curve, though single readings can be large; an effect the other way counts as inactive or inconclusive.

SMILES	GRP78 ERSR act	TCR activator	TSHR antag	RGS4 inh	LDHA block	pAkt inh
CC(C)(C)c1ccc(C(=O)Nc2ccc(Oc3ccc(Cl)cc3Cl)cc2)cc1	.	.	.	.	2	.
CCc1n[nH]c(=S)n1/N=C/c1ccc(NC(C)=O)cc1	-2%	2%	-1	-35%	1	i
COCC(C)NC(=O)C1c2ccccc2Oc2ccccc21 (stereo not given)	-4%	4%	-120*	12%	-3	i
Cc1ccc(S(=O)(=O)N(Cc2cc3cc4c(cc3[nH]c2=O)OCCO4)CC2CCCO2)cc1 (stereo not given)	-4%	3%	-9	-1%	-3	-105%*
CCOc1ccc(S(=O)(=O)Nc2nc3ccccc3nc2NC2CC(C)(C)NC(C)(C)C2)cc1	.	.	.	.	0	.
Cc1ccc(C(=O)/C=C/c2ccc(-c3ccccc3Br)o2)cc1	.	.	.	.	0	.
Cc1ccc(S(=O)(=O)/N=C2/NC(=O)/C(=C/c3cc([N+](=O)[O-])ccc3O)S2)cc1	0%	-10%	.	-5%	-51*	i
CCn1c(N)c(C(=O)N2CCOCC2)sc1=S	-3%	1%	-6	?	-5	-114%*
Cc1cc2c(s1)CCc1cc(C(=O)NC3CCCCC3)sc1-2	.	.	.	.	11	.
Cc1csc(NC(=O)c2ccccc2O)n1	2%	-2%	9	6%	5	-99%*
CC(C(=O)NCc1ccccc1)n1nc(-c2ccccc2)c2ccccc21 (stereo not given)	.	.	.	.	-14	.
Cc1cccc(-c2nc3n(CC(=O)N4CCCCCC4)c(C)cc(=O)n3n2)c1	.	.	.	.	-31*	.
COc1ccc(/C=C/c2ccc3cc(C)ccc3n2)cc1O	.	.	.	.	4	.
CCC(C)[C@H](NC(=O)[C@@H]1Cc2ccccc2CN1)C(=O)NC1CCCC1 (stereo not given in full)	.	.	.	.	-4	.
CC(C)c1cccc(C(C)C)c1NC(=O)C1CC=CCC1 (stereo not given)	.	.	.	.	-32*	.
Cc1ncc(-c2ccc(S(=O)(=O)Nc3cccc(Cl)c3C)cc2)o1	.	.	.	.	-31*	.
COc1ccc(-c2nc(CSCC(=O)NCCCN3CCOCC3)c(C)o2)cc1OC	.	.	.	.	-2	.
Cc1ccc(NC(=O)CC2C=CCC2)cc1C (stereo not given)	.	.	.	.	0	.
CCOc1cc(NC(=O)c2cnccn2)c(OCC)cc1NC(=O)c1cccc(F)c1	.	.	-9	.	.	.
Cc1ccc(/C(O)=C2\C(=O)C(=O)NC2c2ccc(C)cc2)cc1 (stereo not given)	.	.	.	.	3	.
O=C(CCS(=O)(=O)c1ccccc1)Nc1nc(-c2ccccn2)cs1	-3%	5%	.	7%	-9	i
CC(C(=O)Nc1ccc(F)c(F)c1)N1CCN(C)CC1 (stereo not given)	4%	8%	-3	19%	-30*	i
CCCCCCn1c(SCC(=O)c2c(N)n(C)c(=O)n(C)c2=O)nc2ccccc21	-2%	0%	-2	7%	-4	-98%*
Cc1ccc(C(=O)NNC(=O)c2ccc(S(=O)(=O)N3CCCCC3)cc2)cc1	-4%	3%[46.1 µM]	7	18%	-32*	i
O=C(Cn1cnc2sccc2c1=O)N1N=C(c2ccc(Cl)cc2)CC1c1ccco1 (stereo not given)	.	.	.	.	-10	.
SMILES	GRP78 ERSR act	TCR activator	TSHR antag	RGS4 inh	LDHA block	pAkt inh
Cc1cc(Sc2ccc(NC(=O)c3cccc(Cl)c3)cc2)c2ccccc2n1	.	.	.	.	14	.
CCCCC/C=C\CC1OC1C/C=C\C/C=C\CCCC(=O)O (stereo not given)	-3%	.	.	.	.	.
CCSC1=NSC2=NC(=O)/C(=C\c3coc4ccccc4c3=O)C(=N)N12	6%	-4%[46.1 µM]	-91*	-30%	0	i
C[n+]1cnc(-c2ccccc2)cc1-c1ccccc1	4%	3%[46.1 µM]	0	-14%	-49*	i
CN1/C(=C\C=C2/C(=O)Oc3ccccc3C2=O)C(C)(C)c2ccccc21	-1%	-4%[46.1 µM]	-14	?	-50*	i
CCOc1ccc(-n2c(SCC(=O)Nc3cc(C)on3)nc3c(c2=O)SCC3)cc1	-3%	-23%	-85*	5%	-6	i
O=C1C(Cl)=C(NC(=O)c2ccccc2)C(=O)C(Cl)=C1NC(=O)c1ccccc1	-15%	2%	-85*	-156%	39	i
O=C(CCS(=O)(=O)c1ccc(Br)cc1)NCc1ccc(F)cc1	-5%	-6%	-126*	-51%	1	.
NNC(=O)c1cc2cc3ccccc3nc2s1	11%	2%	-7	-13%[56.9 µM]	-34*	i
CCC(=O)N1CCc2cc(Br)cc(S(=O)(=O)CC(=O)OC)c21	-6%	-7%	-2	-28%	-4	-107%*
CC1=C(C(=O)Nc2cc(C)ccc2C)C(c2cccc3ccccc23)NC(=S)N1 (stereo not given)	.	.	.	.	-9	.
O=C(NCCc1ccccc1)c1cccc2c1C(=O)N(C1CCCCC1)C2	-3%	-17%	-5	-6%	-3	i
CN1CCc2c(sc3ncn4nc(CSc5nc6ccccc6o5)nc4c23)C1	.	.	.	.	4	.
COc1ccc(C(C(=O)NC2CCCC2)N(C(=O)c2ccco2)c2cc3c(cc2C(C)=O)OCO3)cc1OC (stereo not given)	-1%	-1%	4	11%	0	i
CCCNC(=O)C(C)OC(=O)c1cc2ccc(OC)cc2nc1C (stereo not given)	.	.	.	.	8	.
N#CC1=C(N)Oc2c(c(=O)[nH]c3ccccc23)C1c1ccccc1 (stereo not given)	.	.	.	.	-3	.
CCC(=O)Nc1cccc(-c2nnc(SCC(=O)NCc3ccco3)n2C)c1	-5%	4%	-2	-11%	-31*	i
O=C(CN1C(=O)c2ccccc2S1(=O)=O)NCCSCc1cccc(Cl)c1	-3%	5%	-96*	15%	-3	i
CCN(CC)CCN1C(=O)C(=O)/C(=C(/O)c2ccc(OCc3cccc(C)c3)cc2)C1c1ccco1 (stereo not given)	.	.	.	.	1	.
C[C@@H]1CN([C@@H](C)CO)C(=O)CCCn2cc(nn2)CO[C@H]1CN(C)S(=O)(=O)c1cccc(F)c1	0%	.	.	.	-2	i
CSc1nc(C)c2c(n1)N(c1ccc(F)cc1)CC2	-1%	-3%	0	-1%	0	-111%*
Cc1cccc(-c2nc(Nc3ccc(C(=O)O)cc3)c3ccccc3n2)c1	.	.	.	.	-39*	.
Cc1[nH]c2ccccc2c1C(c1ccc(Cl)c(Cl)c1)c1c(C)[nH]c2ccccc12	.	.	.	.	2	.
O=C(Nc1ccc(Cl)c(Cl)c1)c1ccc(Cn2c(=O)[nH]c3ccsc3c2=O)cc1	-2%	0%	-8	-15%	-32*	i
Cc1cc(C)c(S(=O)(=O)c2ccccc2)c(OC(=O)c2c(F)cccc2F)n1	-4%	1%	-2	?	-50*	i
COc1ccc(N(C(=O)c2ccco2)S(=O)(=O)c2cc(OC)ccc2OC)cc1	40µM*	0%	14	13%	-6	.

Compound activity from PubChem.
